Results as given in PubChem BioAssay AID1159580 (chemical genetic matrix, 2015).
In all, about 5,500 compounds went through this assay and about 2,000 (36%) were called active. Another 18% or so got no clear call; they are omitted. No stated cut-off is given here; in the data, active means normalized growth mostly below about 0.91 (no sharp cut-off); inconclusive means no clear call, values can overlap the other calls; inactive means mostly above about 0.92. The list shows a part of the results.

Test: chemical genetic growth profiling, strain panel (AID 1159580);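 further: tested at 20 µM; growth read once vehicle control cultures reached saturation at 30 °C; 1 = growth at the plate median or of vehicle wells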
Details: growth OD

Measured: normalized growth

CC(C)(Oc1ccc(Cl)cc1)C(=O)O
inactive: S. cerevisiae deletion strains, locus YJR075W, strain HOC1, stronger effect = lower value 0.992 | S. cerevisiae deletion strains, locus YKL009W, strain mrt4, stronger effect = lower value 0.983 | S. cerevisiae deletion strains, locus YKL068W, stronger effect = lower value 0.967 | S. cerevisiae deletion strains, locus YKL085W, strain MDH1 (second series), stronger effect = lower value 0.981 | S. cerevisiae deletion strains, locus YKL085W, strain MDH1, stronger effect = lower value 0.981 | S. cerevisiae deletion strains, locus YKL160W, strain elf1, stronger effect = lower value 1.02 | S. cerevisiae deletion strains, locus YKL190W, strain CNB1, stronger effect = lower value 0.996 | S. cerevisiae deletion strains, locus YKR001C, strain vps1, stronger effect = lower value 0.973 | S. cerevisiae deletion strains, locus YKR026C, strain gcn3, stronger effect = lower value 1 | S. cerevisiae deletion strains, locus YKR091W, strain srl3, stronger effect = lower value 0.999 | S. cerevisiae deletion strains, locus YLL001W, strain dnm1, stronger effect = lower value 1 | S. cerevisiae deletion strains, locus YLL026W, stronger effect = lower value 1.01 | S. cerevisiae deletion strains, locus YLL041C, strain sdh2, stronger effect = lower value 0.996 | S. cerevisiae deletion strains, locus YLR027C, strain aat2, stronger effect = lower value 1.01 | S. cerevisiae deletion strains, locus YLR039C, strain RIC1, stronger effect = lower value 0.967 | S. cerevisiae deletion strains, locus YLR058C, strain SHM2, stronger effect = lower value 0.994 | S. cerevisiae deletion strains, locus YLR102C, strain apc9, stronger effect = lower value 0.987 | S. cerevisiae deletion strains, locus YLR221C, strain rsa3, stronger effect = lower value 0.981 | S. cerevisiae deletion strains, locus YLR258W, strain gsy2, stronger effect = lower value 1.03 | S. cerevisiae deletion strains, locus YLR262C, strain YPT6 (second series), stronger effect = lower value 1 | S. cerevisiae deletion strains, locus YLR262C, strain YPT6, stronger effect = lower value 0.948 | S. cerevisiae deletion strains, locus YLR268W, strain sec22, stronger effect = lower value 0.927 | S. cerevisiae deletion strains, locus YLR320W, strain mms22, stronger effect = lower value 0.98 | S. cerevisiae deletion strains, locus YLR330W, strain CHS5, stronger effect = lower value 0.985 | S. cerevisiae deletion strains, locus YLR342W, strain FKS1 (second series), stronger effect = lower value 1.06 | S. cerevisiae deletion strains, locus YLR342W, strain FKS1, stronger effect = lower value 1.03 | S. cerevisiae deletion strains, locus YLR357W, strain rsc2, stronger effect = lower value 1.03 | S. cerevisiae deletion strains, locus YLR370C, strain arc18, stronger effect = lower value 1.02 | S. cerevisiae deletion strains, locus YLR371W, strain rom2, stronger effect = lower value 0.98 | S. cerevisiae deletion strains, locus YLR384C, strain iki3, stronger effect = lower value 0.991 | S. cerevisiae deletion strains, locus YLR418C, strain cdc73, stronger effect = lower value 1 | S. cerevisiae deletion strains, locus YML016C, strain PPZ1, stronger effect = lower value 0.995 | S. cerevisiae deletion strains, locus YML032C, strain rad52, stronger effect = lower value 0.958 | S. cerevisiae deletion strains, locus YML120C, strain ndi1, stronger effect = lower value 0.983 | S. cerevisiae deletion strains, locus YML124C, strain tub3, stronger effect = lower value 0.99 | S. cerevisiae deletion strains, locus YMR058W, strain fet3, stronger effect = lower value 1.01 | S. cerevisiae deletion strains, locus YMR078C, strain ctf18, stronger effect = lower value 0.978 | S. cerevisiae deletion strains, locus YMR125W, strain sto1, stronger effect = lower value 1.05 | S. cerevisiae deletion strains, locus YMR129W, stronger effect = lower value 1.02 | S. cerevisiae deletion strains, locus YMR205C, strain PFK2, stronger effect = lower value 0.991 | S. cerevisiae deletion strains, locus YMR223W, strain ubp8, stronger effect = lower value 1.03 | S. cerevisiae deletion strains, locus YMR231W, strain pep5, stronger effect = lower value 0.999 | S. cerevisiae deletion strains, locus YMR263W, strain SAP30, stronger effect = lower value 0.985 | S. cerevisiae deletion strains, locus YMR307W, strain GAS1, stronger effect = lower value 1.09 | S. cerevisiae deletion strains, locus YNL067W, strain RPL9B, stronger effect = lower value 0.977 | S. cerevisiae deletion strains, locus YNL071W, strain lat1, stronger effect = lower value 1.02 | S. cerevisiae deletion strains, locus YNL128W, strain TEP1, stronger effect = lower value 0.996 | S. cerevisiae deletion strains, locus YNL153C, strain GIM3, stronger effect = lower value 0.979 | S. cerevisiae deletion strains, locus YNL209W, strain ssb2, stronger effect = lower value 1.02 | S. cerevisiae deletion strains, locus YNL233W, strain BNI4, stronger effect = lower value 0.994 | S. cerevisiae deletion strains, locus YNL248C, strain rpa49, stronger effect = lower value 1.05 | S. cerevisiae deletion strains, locus YNL250W, strain rad50, stronger effect = lower value 0.985 | S. cerevisiae deletion strains, locus YNL271C, strain bni1, stronger effect = lower value 0.983 | S. cerevisiae deletion strains, locus YNL298W, strain CLA4, stronger effect = lower value 0.963 | S. cerevisiae deletion strains, locus YNL307C, strain MCK1, stronger effect = lower value 0.976 | S. cerevisiae deletion strains, locus YNL322C, strain KRE1 (second series), stronger effect = lower value 0.996 | S. cerevisiae deletion strains, locus YNL322C, strain KRE1, stronger effect = lower value 0.995 | S. cerevisiae deletion strains, locus YNR049C, strain mso1, stronger effect = lower value 1.01 | S. cerevisiae deletion strains, locus YNR052C, strain pop2, stronger effect = lower value 0.98 | S. cerevisiae deletion strains, locus YOL006C, strain TOP1, stronger effect = lower value 0.941 | S. cerevisiae deletion strains, locus YOL012C, strain htz1 0.835 | S. cerevisiae deletion strains, locus YOL147C, strain pex11, stronger effect = lower value 0.987 | S. cerevisiae deletion strains, locus YOR001W, strain rrp6, stronger effect = lower value 0.962 | S. cerevisiae deletion strains, locus YOR061W, strain CKA2, stronger effect = lower value 0.995 | S. cerevisiae deletion strains, locus YOR069W, strain VPS5, stronger effect = lower value 0.991 | S. cerevisiae deletion strains, locus YOR070C, strain gyp1, stronger effect = lower value 1.01 | S. cerevisiae deletion strains, locus YOR080W, strain dia2, stronger effect = lower value 1.01 | S. cerevisiae deletion strains, locus YOR083W, strain WHI5, stronger effect = lower value 0.985 | S. cerevisiae deletion strains, locus YOR106W, strain vam3, stronger effect = lower value 1.04 | S. cerevisiae deletion strains, locus YOR136W, strain idh2, stronger effect = lower value 0.989 | S. cerevisiae deletion strains, locus YOR144C, strain elg1, stronger effect = lower value 0.982 | S. cerevisiae deletion strains, locus YOR184W, strain ser1, stronger effect = lower value 0.964 | S. cerevisiae deletion strains, locus YOR265W, strain rbl2, stronger effect = lower value 1.01 | S. cerevisiae deletion strains, locus YOR270C, strain vph1, stronger effect = lower value 1.09 | S. cerevisiae deletion strains, locus YOR290C, strain snf2, stronger effect = lower value 1.03 | S. cerevisiae deletion strains, locus YOR316C, strain cot1, stronger effect = lower value 0.962 | S. cerevisiae deletion strains, locus YPL051W, strain arl3, stronger effect = lower value 1.04 | S. cerevisiae deletion strains, locus YPL055C, strain LGE1, stronger effect = lower value 0.996 | S. cerevisiae deletion strains, locus YPL078C, strain atp4, stronger effect = lower value 1.05 | S. cerevisiae deletion strains, locus YPL106C, strain sse1, stronger effect = lower value 1.06 | S. cerevisiae deletion strains, locus YPL240C, strain hsp82, stronger effect = lower value 1 | S. cerevisiae deletion strains, locus YPL241C, strain CIN2, stronger effect = lower value 0.994 | S. cerevisiae deletion strains, locus YPR119W, strain clb2, stronger effect = lower value 0.971 | S. cerevisiae deletion strains, locus YPR141C, strain kar3, stronger effect = lower value 0.982 | S. cerevisiae deletion strains, locus YPR163C, strain tif3, stronger effect = lower value 0.975 | S. cerevisiae deletion strains, locus YPR167C, strain met16, stronger effect = lower value 0.966 | S. cerevisiae deletion strains, strain wtn01, stronger effect = lower value 0.955 | S. cerevisiae strains, strain wild type, stronger effect = lower value 0.995
